Most compounds without a hit are left out; they make up all but 0.78% or so of the library.
BJeLR viability = MLPCN primary cell-based screen for lethality selective to Ras in HRASV12 cells | AID 1554, 2009 | inhibition, % (concentration not given with the values) | BJeLR (HRASV12) viability, CellTiter-Glo ATP luminescence, 48 h | 0.17% of 300,000 active; in the data active = inhibition above about 50%
SARS 3CLpro inh = SARS-CoV 3CLpro protease inhibitors, primary screen, biochemical, quenched FRET | Replicase polyprotein 1ab (Severe acute respiratory syndrome coronavirus), P0C6X7 | recombinant SARS-CoV 3CLpro, quenched FRET peptide cleavage | inhibition, % at 6 µM | 0.14% of 290,000 active | AID 1706, 2009; in the data active = inhibition above about 12%
PriA SSB inh = inhibitors of Klebsiella pneumoniae PriA binding to SSB C-terminal tail, primary screen, biochemical, AlphaScreen. AlphaScreen SSBct-PriA binding, biotinylated peptide. 0.6% of 430,000 active. PriA–SSB C-terminal tail interaction (Klebsiella pneumoniae). inhibition, % at 33 µM; in the data active = inhibition mostly above about 37%, no sharp cut-off; inactive = mostly below about 20%;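 note: plate controls were negative control peptide for no effect and reference peptide for full effect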
An asterisk follows results filed as active; . = not tested or not shown; + = active, no number; ! = not active in a repeat.

SMILES	BJeLR viability	SARS 3CLpro inh	PriA SSB inh
O=C(Nc1ccccc1F)c1cc(C2CCN(C(=O)c3ccc(F)cc3Cl)CC2)[nH]n1	.	.	-2
CNC(=O)c1cccc(-c2noc(C3CN(S(=O)(=O)/C=C/c4ccc(C)cc4)C3)n2)c1	.	.	-13
Cn1c(/C=C/c2ccc([N+](=O)[O-])o2)nc2ccccc2c1=O	82*	4	-4
Nc1nc(NCCO)nc(NCCO)c1[N+](=O)[O-]	.	.	2
Cc1ccc(NC(=O)N(CCCN2CCOCC2)Cc2cccs2)cc1C	-4	-9	92*
Cc1cc(C)cc(NC(=O)CS(=O)(=O)c2cn(CC(=O)N3CCCC3)c3ccccc23)c1	.	.	50*
CCOC(=O)c1cnc(-n2[nH]c(C)c(Cc3ccccc3)c2=O)[nH]c1=O	9	2	84*
Cc1ccc(OCCNC(=O)c2cc(=O)[nH]c3ccccc23)cc1	9	3	2
O=C(c1csc2nc(-c3ccccc3)cn12)N1CCN(c2ccccc2)CC1	.	.	+
COc1cc(NC(=O)COn2nnc3ccc(S(C)(=O)=O)cc32)cc(OC)c1	6	6	1
Cn1c(SCCC#N)nnc1-c1ccc(F)cc1	5	1	.
CCOC(=O)c1sc(NC(=O)c2ccncc2)c(C(=O)OCC)c1C	.	.	-13
COc1cc2ccccc2cc1C(=O)N(CCN(C)C)c1nc2c(F)cc(F)cc2s1	-8	7	10
CCCN1CCCc2cc(CCNC(=O)CC(C)C)ccc21	.	.	55
COc1ccc(C)cc1Nc1n[n+](-c2ccccc2)c(-c2ccc(OC)c(OC)c2OC)s1	15	3	5
COc1ccc(OC)c(Nc2nc(CC(=O)NCc3ccc(F)cc3)cs2)c1	.	.	18*
O=C(CSCc1ccccc1)NCc1cccnc1-c1ccsc1	.	.	-5
Cc1ccc(N2CC(C(=O)NCC3(O)CCOc4ccccc43)CC2=O)cc1C (stereo unspecified)	.	.	-21
O=C(CCn1ccc(=O)[nH]c1=O)N1CC(Oc2nc3c(Cl)cccc3s2)C1	.	.	10
O=C(Nc1nccs1)C1CC(=O)N(c2ccc(F)cc2)C1 (stereo unspecified)	-3	2	-18
CC1(C)CC(=O)C2=C(C1)NC1=C(C(=O)c3ccccc31)C2c1ccc(Cl)cc1 (stereo unspecified)	-11	-1	36
O=C(Nc1nnc(-c2ccc3c(c2)OCCO3)o1)c1cccc(Cl)c1	.	.	-6
Cc1ccccc1-n1ncc2c(C(C)C)n[nH]c(=O)c21	.	.	-7
CCOc1ccc(Br)cc1S(=O)(=O)NCCn1cnc(CC)cc1=O	.	.	-10
CCOc1ccccc1NC(=O)Cc1csc(Nc2cccc(Cl)c2)n1	.	.	5
SMILES	BJeLR viability	SARS 3CLpro inh	PriA SSB inh
N#Cc1nccnc1OC1CCC(NC(=O)c2ccsc2)CC1 (stereo unspecified)	.	.	-16
O=C(NC1CCN(c2ccc(C(F)(F)F)cn2)C1)c1cc(C2CC2)on1 (stereo unspecified)	.	.	-12
Cn1cccc1C(CNC(=O)C(=O)Nc1ccc(OC(F)(F)F)cc1)N1CCCC1 (stereo unspecified)	.	.	-23
COc1ccc(S(=O)(=O)N2CCOCC2)cc1NC(=O)CCNC(=O)c1ccc(Cl)cc1	.	.	-10
COC(=O)c1sc2cccc(F)c2c1S(=O)(=O)NCc1cccnc1	.	.	52*
CC(C)(Oc1ccc(Cl)cc1)C(=O)NCCn1ccnc1-c1cccnc1	.	.	-13
CC1Cc2ccccc2N1CC(=O)c1c(N)n(Cc2ccccc2)c(=O)n(C)c1=O (stereo unspecified)	6	3	7
CCOCCCN(C(=O)Cn1nnc2ccccc21)C(C(=O)NCc1ccco1)c1ccncc1 (stereo unspecified)	.	-2	-20
Nc1nc(-c2ccccn2)nc(N)c1Cc1ccccc1F	-1	-5	95*
COC(=O)Cn1c(=NC(=O)CSCC(=O)NC2CCCCC2)sc2cc(OC)ccc21	7	5	-8
Cc1nc(N)nc(N)c1-c1ccc(Cl)c(Cl)c1	.	.	-5
CCCCCn1c(NS(=O)(=O)c2ccc(C)cc2)c(S(=O)(=O)c2ccc(C)cc2)c2nc3ccccc3nc21	.	.	67*
Cc1ccc(C)c(S(=O)(=O)N2CCC[C@@H]2CNC(=O)C(=O)NCCc2ccc(Cl)cc2)c1	.	.	-4
O=C(Cn1cnc(-c2ccc(F)cc2)cc1=O)NCCc1c[nH]c2ccccc12	.	.	-5
CCOc1ccc(NC(=O)CSc2nnc(-c3ccccn3)n2N)cc1	-2	-4	64*!
O=C(c1ccc(-n2cccc2)cc1)N1CCN(Cc2csc(-c3ccccc3)n2)CC1	.	.	29*
CN(C)CCNC(=O)c1cc2c(s1)-c1ccc(Cl)cc1SC2	79*	2	-10
O=NN(c1ccccc1)c1ccccn1	.	.	19
Cc1ccc(NC(=O)CSc2n[nH]c(-c3ccccn3)n2)cc1	8	2	97*
O=[N+]([O-])c1cccc(/C=N/N2CCN(c3ccccn3)CC2)c1	12	0	.
COc1ccc(C(=O)COC(=O)C2CC3CCCC(C2)C3=O)cc1Br (stereo unspecified)	7	.	-4
O=C(Cn1ncccc1=O)N1C2CCC1CC(S(=O)(=O)c1ccccc1)C2 (stereo unspecified)	.	.	88*
O=[N+]([O-])c1ccc(Cl)cc1Nc1ccccc1	.	.	56
O=C(Nc1nc(-c2ccccn2)cs1)c1ccccc1C(F)(F)F	.	.	88*
COc1ccc(OC)c2sc(NC(=O)COc3ccc(Cl)cc3)nc12	.	.	-71
SMILES	BJeLR viability	SARS 3CLpro inh	PriA SSB inh
O=C(COC(=O)CCc1c[nH]c2ccccc12)Nc1ccccc1	.	.	4
Cc1cc2cc(CNC(=O)NC3CCCCC3)ccc2[nH]1	1	-3	53*
COc1ccc(C(=O)Nc2nnc(S(=O)(=O)N3CCC(C)CC3)s2)cc1OC	10	10	-11
Cc1ccc(C)c(C(=O)CSc2cccc3cccnc23)c1	.	.	108*
CCCC(=O)Nc1nc(C)c(-c2csc(Nc3cc(OC)ccc3OC)n2)s1	6	5	17
O=C(CC12CC3CC(CC(O)(C3)C1)C2)Nc1nc(-c2ccccn2)cs1	.	.	97*
COc1ccc(CCNC(=O)NCCc2ccc3c(c2)CCCN3C)cc1	.	.	50*
O=C(NCCc1cccs1)c1coc(NC(=O)C2CC2)n1	.	.	-13
Cc1ccc(/C=C2\SC(=S)N(CCCC(=O)N3CCOCC3)C2=O)cc1	89*	2	-5
CCOc1ccc(S(=O)(=O)N2CCN(C(=O)c3cc([N+](=O)[O-])ccc3N3CCOCC3)CC2)cc1	.	.	3
CN(C)CCCN(C(=O)c1ccc(C(=O)c2ccccc2)cc1)c1nc2cc3c(cc2s1)OCCO3	4	-1	41*!
O=[N+]([O-])c1ccc(N2CCCC2)c2ncccc12	-4	3	-6
CC(C)N(CCNS(=O)(=O)c1ccc(Cl)cc1)C(C)C	4	-3	-7
c1ccc(-c2nc([P+](c3ccccc3)(c3ccccc3)c3ccccc3)c(N3CCCCCC3)o2)cc1	.	.	37*
O=c1c(Oc2ccccc2Br)coc2c3c(ccc12)OCN([C@H]1CCS(=O)(=O)C1)C3	.	.	-8
CC(C)COCc1ccc(O)c2ncccc12	29	-1	84*
COCCN1CCCc2ccc(NC(=O)c3ccc(C(C)(C)C)cc3)cc21	.	.	29
COc1ccc(-c2nnc3sc(-c4ccccn4)nn23)cc1	8	.	56*
CN(C)C(CNc1ccc(S(C)(=O)=O)cc1[N+](=O)[O-])c1ccccc1 (stereo unspecified)	4	-3	4
CCOC(=O)c1c(NC(=O)C2C3CCC(O3)C2C(=O)O)sc(C)c1-c1ccc(F)cc1 (stereo unspecified)	-19	-2	1

Bioassay records deposited in PubChem by several laboratories.
